# Measurements: PubChem BioAssay AID1159580 (chemical genetic matrix, 2015)
# Hit rate of the full screen: of about 5,500 compounds, about 2,000 (36%) were called active. Roughly 18% stayed inconclusive and do not appear here. Some of the results follow. Values without a mark were called inactive. Cut-off read from the data, not from the text of the source: active = normalized growth mostly below about 0.91 (no sharp cut-off); inconclusive = no clear call, values can overlap the other calls; inactive = mostly above about 0.92.
# Experiment: chemical genetic growth profiling, strain panel (AID 1159580);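 note: tested at 20 µM; growth read once vehicle control cultures reached saturation at 30 °C; 1 = growth at the plate median or of vehicle wells; lower values mean less growth of the strain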
# Conditions: S. cerevisiae deletion strains, growth OD
# [1] = locus YAL013W, strain DEP1, active compounds read low
# [2] = locus YDL101C, strain DUN1, active compounds read low
# [3] = locus YDR150W, strain NUM1, active compounds read low
# [4] = locus YHR030C, strain SLT2, active compounds read low
# [5] = locus YJR075W, strain HOC1, active compounds read low
# [6] = locus YPL241C, strain CIN2, active compounds read low
compound,measurement,setting,value
CSC(=NC(=O)c1c(Cl)cccc1Cl)SC,normalized growth,[1],0.886 (active)
same,normalized growth,"locus YBR229C, strain ROT2, active compounds read low",0.856 (active)
same,normalized growth,[2],0.866 (active)
same,normalized growth,"locus YDL134C, strain PPH21, active compounds read low",0.782 (active)
same,normalized growth,[3],0.992
same,normalized growth,"locus YEL061C, strain CIN8, active compounds read low",0.781 (active)
same,normalized growth,"locus YGR078C, strain PAC10, active compounds read low",0.912 (active)
same,normalized growth,[4],0.194 (active)
same,normalized growth,"locus YHR087W, strain rtc3, active compounds read low",0.896 (active)
same,normalized growth,"locus YJL187C, strain SWE1, active compounds read low",0.82 (active)
same,normalized growth,"locus YJR043C, strain POL32, active compounds read low",0.904 (active)
same,normalized growth,[5],0.776 (active)
same,normalized growth,"locus YLR039C, strain RIC1, active compounds read low",0.284 (active)
same,normalized growth,"locus YLR058C, strain SHM2 (second series), active compounds read low",0.924 (active)
same,normalized growth,"locus YLR085C, strain ARP6, active compounds read low",0.332 (active)
same,normalized growth,"locus YLR262C, strain YPT6, active compounds read low",0.275 (active)
same,normalized growth,"locus YML094W, strain GIM5, active compounds read low",0.85 (active)
same,normalized growth,"locus YMR219W, strain ESC1, active compounds read low",0.932 (active)
same,normalized growth,"locus YMR263W, strain SAP30, active compounds read low",0.931
same,normalized growth,"locus YMR307W, strain GAS1, active compounds read low",0.177 (active)
same,normalized growth,"locus YNL128W, strain TEP1, active compounds read low",0.928
same,normalized growth,"locus YNL153C, strain GIM3, active compounds read low",0.852 (active)
same,normalized growth,"locus YNL298W, strain CLA4 (second series), active compounds read low",0.636 (active)
same,normalized growth,"locus YNL322C, strain KRE1, active compounds read low",0.925 (active)
same,normalized growth,"locus YNR030W, strain Alg12, active compounds read low",0.747 (active)
same,normalized growth,"locus YOL006C, strain TOP1, active compounds read low",0.541 (active)
same,normalized growth,"locus YPL055C, strain LGE1, active compounds read low",0.919
same,normalized growth,[6],0.663 (active)
same,normalized growth,"locus YPR135W, strain CTF4, active compounds read low",0.313 (active)
CSC(=NNc1ccccc1)NC(=O)c1c(Cl)cccc1Cl,normalized growth,"locus YAR019C, strain CDC15, active compounds read low",0.972
same,normalized growth,"locus YBL105C, strain PKC1, active compounds read low",0.967
same,normalized growth,"locus YBR135W, strain CKS1, active compounds read low",0.967
same,normalized growth,"locus YBR136W, strain MEC1, active compounds read low",0.972
same,normalized growth,"locus YBR160W, strain CDC28, active compounds read low",0.967
same,normalized growth,"locus YDL017W, strain CDC7, active compounds read low",0.981
same,normalized growth,"locus YDL028C, strain MPS1, active compounds read low",0.975
same,normalized growth,[2],0.974
same,normalized growth,"locus YDL108W, strain KIN28, active compounds read low",0.963
same,normalized growth,"locus YDL132W, strain cdc53, active compounds read low",0.98
same,normalized growth,"locus YDL214C, strain PRR2, active compounds read low",0.89
same,normalized growth,"locus YDR052C, strain DBF4, active compounds read low",0.975
same,normalized growth,"locus YDR054C, strain cdc34, active compounds read low",0.961
same,normalized growth,"locus YDR226W, strain ADK1, active compounds read low",0.969
same,normalized growth,"locus YDR477W, strain SNF1, active compounds read low",0.923
same,normalized growth,"locus YER123W, strain YCK3, active compounds read low",0.812
same,normalized growth,"locus YER133W, strain GLC7, active compounds read low",0.918
same,normalized growth,"locus YFL009W, strain cdc4, active compounds read low",0.972
same,normalized growth,"locus YFL029C, strain CAK1, active compounds read low",0.958
same,normalized growth,"locus YFR003C, strain YPI1, active compounds read low",0.971
same,normalized growth,"locus YFR019W, strain FAB1, active compounds read low",0.904
same,normalized growth,"locus YFR028C, strain CDC14, active compounds read low",0.967
same,normalized growth,"locus YGR040W, strain KSS1, active compounds read low",0.887
same,normalized growth,"locus YGR052W, strain FMP48, active compounds read low",0.951
same,normalized growth,"locus YGR092W, strain DBF2, active compounds read low",0.82
same,normalized growth,[4],0.909
same,normalized growth,"locus YHR079C, strain IRE1, active compounds read low",0.896
same,normalized growth,"locus YHR082C, strain KSP1, active compounds read low",0.938
same,normalized growth,"locus YHR205W, strain SCH9, active compounds read low",0.921
same,normalized growth,"locus YIL147C, strain SLN1, active compounds read low",0.975
same,normalized growth,"locus YJL095W, strain BCK1, active compounds read low",0.902
same,normalized growth,"locus YJL128C, strain PBS2, active compounds read low",0.945
same,normalized growth,"locus YJL157C, strain FAR1, active compounds read low",0.886
same,normalized growth,"locus YJR016C, strain ILV3, active compounds read low",0.966
same,normalized growth,"locus YJR066W, strain TOR1 (second series), active compounds read low",0.904
same,normalized growth,"locus YJR066W, strain TOR1, active compounds read low",0.968
same,normalized growth,"locus YKL048C, strain ELM1, active compounds read low",0.882
same,normalized growth,"locus YKL067W, strain YNK1, active compounds read low",0.892
same,normalized growth,"locus YKL101W, strain HSL1, active compounds read low",0.867
same,normalized growth,"locus YKL193C, strain SDS22, active compounds read low",0.969
same,normalized growth,"locus YKL203C, strain TOR2, active compounds read low",0.969
same,normalized growth,"locus YLR113W, strain HOG1, active compounds read low",0.738 (active)
same,normalized growth,"locus YLR133W, strain CKI1, active compounds read low",0.872
same,normalized growth,"locus YLR403W, strain SFP1, active compounds read low",0.897
same,normalized growth,"locus YML070W, strain DAK1, active compounds read low",0.806
same,normalized growth,"locus YMR001C, strain CDC5, active compounds read low",0.965
same,normalized growth,"locus YMR205C, strain PFK2 (second series), active compounds read low",0.887
same,normalized growth,"locus YMR277W, strain FCP1, active compounds read low",0.975
same,normalized growth,"locus YNL006W, strain LST8, active compounds read low",0.97
same,normalized growth,"locus YNL020C, strain ARK1, active compounds read low",0.88
same,normalized growth,"locus YNL161W, strain CBK1, active compounds read low",0.979
same,normalized growth,"locus YNL183C, strain NPR1, active compounds read low",0.927
same,normalized growth,"locus YNL207W, strain RIO2, active compounds read low",0.97
same,normalized growth,"locus YNL222W, strain SSU72, active compounds read low",0.961
same,normalized growth,"locus YNL307C, strain MCK1 (second series), active compounds read low",0.817
same,normalized growth,"locus YOL078W, strain AVO1, active compounds read low",0.968
same,normalized growth,"locus YOL136C, strain PFK27, active compounds read low",0.842
same,normalized growth,"locus YOR061W, strain CKA2, active compounds read low",0.798
same,normalized growth,"locus YOR119C, strain RIO1, active compounds read low",0.961
same,normalized growth,"locus YOR231W, strain MKK1, active compounds read low",0.82
same,normalized growth,"locus YOR329C, strain SCD5, active compounds read low",0.976
same,normalized growth,"locus YPL031C, strain PHO85, active compounds read low",0.917
same,normalized growth,"locus YPL153C, strain RAD53, active compounds read low",0.91
same,normalized growth,"locus YPL204W, strain HRR25, active compounds read low",0.906
same,normalized growth,"locus YPL209C, strain IPL1, active compounds read low",0.972
same,normalized growth,"locus YPL256C, strain CLN2, active compounds read low",0.814 (active)
same,normalized growth,"locus YPR025C, strain CCL1, active compounds read low",0.968
same,normalized growth,"locus YPR106W, strain ISR1, active compounds read low",0.955
same,normalized growth,"locus YPR111W, strain DBF20, active compounds read low",0.948
same,normalized growth,"strain NNK1, active compounds read low",0.964
same,normalized growth,"strain TSCII, active compounds read low",0.968
NC(N)=NC(=O)Cc1c(Cl)cccc1Cl,normalized growth,[1],1.01
same,normalized growth,"locus YAL040C, strain CLN3, active compounds read low",0.979
same,normalized growth,"locus YCL061C, strain MRC1 (second series), active compounds read low",1
same,normalized growth,[3],0.997
same,normalized growth,"locus YDR363W, strain ESC2, active compounds read low",0.997
same,normalized growth,"locus YER002W, strain NOP16, active compounds read low",1.04
same,normalized growth,[5],1
same,normalized growth,"locus YNL175C, strain NOP13, active compounds read low",0.996
same,normalized growth,"locus YNL197C, strain WHI3, active compounds read low",1.02
same,normalized growth,"locus YNL224C, strain SQS1, active compounds read low",0.971
same,normalized growth,"locus YOR083W, strain WHI5 (second series), active compounds read low",1.01
same,normalized growth,[6],1
